Source: PubChem (National Center for Advancing Translational Sciences (NCATS))
Shown are actives, neighbours in structure and some others; about 19% of the full set was active somewhere.
IL1B secr inh = blocks inflammasome-driven IL-1 beta release; 360,000 tested, 4.7% active; THP-1 LPS/ATP IL-1B secretion, AlphaLISA, 16 h; active compounds read low; AID 743279; activity change, % at 57.5 µM; in the data active = activity change below about -50%; inconclusive = mostly about -30% to -49%
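Secreted IL-1B measured by AlphaLISA bead assay after 16 h compound exposure of THP-1 cells; compounds (final up to 57.5 uM) added 1 h before LPS (250 ng/mL) and ATP (1.25 mM) stimulation; lower signal means less secretion.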
ELG1 repair inh = ELG1-dependent DNA repair inhibition | 330,000 tested, 2.3% active | AID 504467 | Potency, µM (titrated, usually from 46.1 µM), usual class: inhibitors | HEK293T ELG1-luciferase reporter, luminescence, 16 h; DNA damage induced by 5-fluorouridine; note: nearly all actives have a fitted effect of over 55% in size
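In this reporter screen, reduction of luminescence relative to DMSO vehicle indicated activity. Compounds and 5-fluorouridine were added together to 2,000 cells per well, incubated for 16 hr at 37 °C, then developed with ONE-Glo.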
TDP1 block = inhibitors of human tyrosyl-DNA phosphodiesterase TDP1. AID 485290. recombinant TDP1, AlphaScreen DNA substrate cleavage. Potency, µM (series often up to 130 µM), hits mostly inhibitors. Q9NUW8. 350,000 tested, 0.28% active; note: nearly all actives have a fitted effect of over 40% in size
Target sequence (Q9NUW8 whole entry, looked up): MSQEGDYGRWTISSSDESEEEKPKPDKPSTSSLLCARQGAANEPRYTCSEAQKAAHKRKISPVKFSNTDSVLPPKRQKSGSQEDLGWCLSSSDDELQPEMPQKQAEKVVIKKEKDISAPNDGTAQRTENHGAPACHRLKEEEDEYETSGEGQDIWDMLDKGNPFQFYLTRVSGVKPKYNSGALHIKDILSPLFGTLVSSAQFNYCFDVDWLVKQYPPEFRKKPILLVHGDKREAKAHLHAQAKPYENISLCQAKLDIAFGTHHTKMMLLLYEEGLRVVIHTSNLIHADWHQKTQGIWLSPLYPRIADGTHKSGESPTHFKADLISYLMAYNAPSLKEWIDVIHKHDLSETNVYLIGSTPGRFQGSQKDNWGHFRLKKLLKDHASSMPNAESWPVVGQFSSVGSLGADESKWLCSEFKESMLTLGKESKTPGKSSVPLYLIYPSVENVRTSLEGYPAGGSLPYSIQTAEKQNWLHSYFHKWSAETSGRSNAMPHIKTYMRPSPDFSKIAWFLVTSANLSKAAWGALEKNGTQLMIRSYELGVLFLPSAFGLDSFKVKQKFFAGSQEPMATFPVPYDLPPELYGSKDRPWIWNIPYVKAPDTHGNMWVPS
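Enzyme-compound mixtures sat 15 min at room temperature, followed by a 5 min reaction with 15 nM final substrate and 10 min with AlphaScreen beads. Recombinant human Tdp1 was used at 1 nM final.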
DT40 TDP1 CPT = DT40-hTDP1 cell growth loss with CPT; chicken DT40 Tdp1-/-;hTDP1 cells + 20 nM CPT, ATP luminescence, 48 h; Potency, µM (series often up to 46.2 µM), most hits filed as inhibitors; 420,000 tested, 12% active; AID 686979; note: nearly all actives have a fitted effect of over 55% in size
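Chicken DT40 Tdp1-/- cells stably complemented with human TDP1 were seeded at 400 cells/well in medium containing 20 nM camptothecin, exposed to pin-transferred compounds, and grown at 37 °C for at least 48 hr. Viability was read as ATP luminescence.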
Giardia kill = kills Giardia lamblia | Giardia lamblia trophozoite viability | activity change, % at 7.66 µM, hits read low | 340,000 tested, 0.15% active | AID 540267; in the data active = activity change below about -80%; inconclusive = between about -30% and that limit;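 note: parasites exposed to compound for two days anaerobically before the ATP read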
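Each well holds 100 Giardia trophozoites and compound. After two days (48 hrs) at 37 deg C in anaerobic conditions, ATP is quantified by luminescence.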
DT40 TDP1 no CPT = qHTS for Inhibitors of human tyrosyl-DNA phosphodiesterase 1 (TDP1): qHTS in cells in absence of CPT; DT40 Tdp1-/- hTDP1 cells, no CPT, ATP luminescence, 48 h; Potency, µM (titrated, usually from 46.2 µM), most hits filed as inhibitors; 420,000 tested, 15% active; note: nearly all actives have a fitted effect of over 55% in size
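Camptothecin absent (DMSO only). Human TDP1-complemented DT40 knockout cells, 400 cells/well, 37 °C for minimum 48 hr; ATP measured via CellTiter-Glo, 30 min dark incubation, luminescence.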
Hits are given with their value; - = inactive; ? = inconclusive; . = not tested or not shown. Unless noted, calls come from the whole dose curve; as a rule, active = well fitted curve in the direction sought with a large enough effect; inconclusive = small, poorly fitted or top-dose-only effect, or another doubt; inactive = no such curve, though single readings can be large; an effect the other way counts as inactive or inconclusive.

SMILES	IL1B secr inh	ELG1 repair inh	TDP1 block	DT40 TDP1 CPT	Giardia kill	DT40 TDP1 no CPT
COc1ccc(OC)c(CN2CCCC(c3nc(-c4ccncc4)ncc3-c3ccccc3C)C2)c1 (configuration not stated)	.	.	.	-	.	-
CCOc1ccccc1N1CCN(CC(=O)Nc2ccnn2C2CCCC2)CC1	-	?	-	13µM	-	?
COc1ccc(S(=O)(=O)Nc2c(C(=O)O)[nH]c3ccc(OC)cc23)c(OC)c1	-	-	-	-	-	-
COc1ccccc1NS(=O)(=O)c1cc(NC(=O)C(C)(C)C)ccc1N1CCOCC1	-	?	.	?	-	-
NC(=O)c1cc(Br)cc(C2CCCCC2)c1O	-56	-	-	-	-	-
CC1CCCCC1NC(=O)CCCn1c(=S)[nH]c2ccsc2c1=O (configuration not stated)	-	-	-	-	-	-
CCN(Cc1ccccc1)c1cc2c(c3c1ccn3C)C1CCC2C1 (configuration not stated)	-	.	.	23µM	.	23µM
Cc1ccc(NC(=O)COC(=O)c2ccccc2OCC(=O)Nc2ccc(Br)cc2)c(Br)c1	.	.	.	-	.	-
Cc1ccc2[nH]cc(/C=C/c3cc[n+](C)cc3)c2c1	-	?	.	4.11µM	-	2.59µM
CN(C)c1ccc(C(=O)NCc2ccc3c(c2)OCO3)cc1	-	-	.	-	-	-
COc1cccc(-c2cn3c(n2)sc2cc(C(=O)NCCCc4ccccc4)ccc23)c1	.	.	-	6.5µM	.	4.6µM
COc1ccc(CC(=O)N[C@@H]2c3ccccc3CC[C@H]2OCc2ccccc2)cc1	-	?	-	?	-	?
CC(C)CNC(=O)COC(=O)c1ccc(Cl)c(S(=O)(=O)N2CCc3ccccc32)c1	-	-	-	-	-	-
Cc1oc(-c2ccccc2Cl)nc1CS(=O)(=O)CC(=O)NC(C)CCc1ccccc1 (configuration not stated)	.	.	-	16.4µM	.	?
O=c1ccc2cc(O)c(O)cc2o1	-	-	-	16µM	-	?
CC(C)[C@H](NC(=O)c1ccc(C(C)(C)C)cc1)C(=O)N1CCN(Cc2ccc3c(c2)OCO3)CC1	-72	16µM	-	3.7µM	-	3.7µM
Cn1c(N)c(C(=O)COC(=O)CCCOc2ccc(Cl)cc2Cl)c(=O)n(C)c1=O	-	-	-	-	-	-
COc1ccc(CN2CCCC(n3cc(C(=O)NC4CCCC4)nn3)C2)c(O)c1 (configuration not stated)	.	.	.	?	.	-
COCCCNC(=O)c1cnc2sc(N3CCCCC3)nn2c1=O	.	.	-	-	.	-
CCCn1c(=N)c(C(=O)NC2CCCCC2)cc2c(=O)n3cc(C)ccc3nc21	.	.	.	-	.	-
COc1ccc2cc(CNc3ccc(C)cc3)c(=O)n(CC(=O)Nc3cccc(Cl)c3C)c2c1	.	.	-	.	.	.
O=C(CCCN1C(=O)/C(=C/c2ccccc2Cl)SC1=S)N1CCOCC1	?	?	-	?	-	16.4µM
CC(C)(C)OC(=O)N[C@@H](C(=O)OC(C)(C)C)c1ccc2ccccc2c1	-	-	-	?	-	23.1µM
O=C(CCN1C(=O)/C(=C/c2ccccc2Cl)SC1=S)NCCCN1CCOCC1	-	-	-	?	-	?
COc1cccc(NC(=O)CCNC(=O)c2ccccc2Cl)c1	-	-	-	-	-	-
SMILES	IL1B secr inh	ELG1 repair inh	TDP1 block	DT40 TDP1 CPT	Giardia kill	DT40 TDP1 no CPT
O=C(CCNC(=O)c1ccccc1Cl)Nc1ccc(Cl)c(C(F)(F)F)c1	-	-	-	?	-	23.1µM
O=C(Nc1cccc(NC(=O)c2cccc(Cl)c2)c1)c1cccnc1	-	-	.	?	-	?
CN(C1CCCCC1)S(=O)(=O)c1ccc(=S)[nH]c1	-	-	-	?	-	?
CCOC(=O)c1c(C)[nH]c(C)c1S(=O)(=O)N1CCC(C(=O)Nc2ccc(C)cn2)CC1	.	.	-	-	.	-
N=C(N)SCP(=O)(c1ccccc1)c1ccccc1	-85	?	-	21µM	-	18µM
O=C(COCCOCCOCC(=O)Nc1c(I)cc(I)c(C(=O)O)c1I)Nc1c(I)cc(I)c(C(=O)O)c1I	.	.	.	-	.	-
Cc1ccc(Nc2c3c(nc4ccccc24)CCC3)cc1F	.	.	-	20.6µM	.	16.4µM
Cc1ccc(C)c(N2CCN(S(=O)(=O)c3c(C)noc3/C=C/N(C)C)CC2)c1	-	-	-	?	-	18µM
COc1cc(-c2nc3sccn3c2Nc2c(C)cccc2C)ccc1O	.	.	-	?	.	?
Cc1nc2c(C(=O)NC(C)c3ccccc3)cnn2c(C)c1Cc1ccccc1 (configuration not stated)	.	.	-	13µM	.	?
O=C(CCl)NN1C(=O)NC(c2ccccc2)(c2ccccc2)C1=O	-117	?	-	?	-	21µM
CC(=O)c1cccc(NC(=O)C(CC(C)C)NS(=O)(=O)c2ccc3c(c2)CCN3C(C)=O)c1 (configuration not stated)	.	.	-	-	.	-
COc1ccc(CNC(=O)CCCn2nc(C)c3c(C)n(-c4ccc(C)cc4)nc3c2=O)cc1	-	?	-	?	-	9.2µM
Nn1cc(-c2ccccc2)nc1SCC(=O)Nc1ccc(S(N)(=O)=O)cc1	-	-	-	-	-	-
C[C@@H]1CN([C@@H](C)CO)C(=O)c2cc(C#Cc3cccc(F)c3)cnc2O[C@H]1CN(C)C(=O)C1CCCCC1	-	.	.	-	.	?
CCOC(=O)C1=CCC(c2ccc(N(CC)CC)cc2)N(S(=O)(=O)c2ccc(C)cc2)C1c1ccc([N+](=O)[O-])cc1 (configuration not stated)	-	.	.	7.3µM	.	6.5µM
CCOc1ccc(/C=N/NC(=O)c2[nH]c3ccc(C)cc3c2C)cc1	-	-	.	-	-	-
C/C(=N\NC(=O)c1csc(C)c1C)c1ccc(Cl)s1	-	?	-	23.1µM	-	23.1µM
CCn1c(=O)c2cc(C(=O)Nc3cc(F)ccc3F)sc2c2ccccc21	.	.	-	?	.	?
COC(=O)c1ccc(/C=C2\SC(=S)N(CCCC(=O)NCCCN3CCOCC3)C2=O)cc1	-	-	.	?	-	23µM
O=C(c1ccc2c(c1)N(Cc1ccc(F)cc1)C(=O)c1ccccc1S2(=O)=O)N1CCCCC1	.	.	-	?	.	?
COC(=O)c1ccc(Nc2cc(C)nc3ccccc23)cc1	-97	?	-	?	-	18µM
CCCC(NC(=O)c1ccc(Br)o1)c1nc2ccccc2[nH]1 (configuration not stated)	-	-	-	16µM	-	?
CC(=O)Oc1cc(O)c2c(=O)c(OC(C)=O)c(-c3ccc(OC(C)=O)c(OC(C)=O)c3)oc2c1	-	.	.	?	-	20.6µM
